In publication PMC8384837, “Expanding the binding specificity for RNA recognition by a PUF domain”:

Legend:
Experiment in all cases: yeast three-hybrid, YBZ-1, SC-Leu-His + 0.5 mM 3-AT, 4 days
Conditions in all cases: tags: N-Gal4 AD-HA kept; label: inside an RPR1-promoter hybrid RNA with tandem MS2 sites; ssRNA
PUM1 PUF domain R1-RLS = PUM1 PUF domain R1-RLS (Homo sapiens, UniProt Q14671 828-1176, S863R;R864L;Q867S)
How it was run: (§1)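 The interaction score is the logarithmic change in variant frequency from input to selection. It uses log2, with a pseudocount of 1 for absent variants, and frequencies came from PCR-amplified, Illumina-sequenced repeat regions. The libraries were Pumilio-1 PUF domains randomized at the three base-contacting residues per repeat, co-expressed with matching RNA elements in strain YBZ-1 (LexA–MS2 coat fusion, HIS3 reporter). Plating lasted four days on SC-Leu (input) or SC-Leu-His + 0.5 mM 3-AT (selection).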

PUM1 PUF domain R4-NNA = PUM1 PUF domain R4-NNA (Homo sapiens, UniProt Q14671 828-1176, H972N;Q975A)
How it was run: as §1

PUM1 PUF domain R4-CPV = PUM1 PUF domain R4-CPV (Homo sapiens, UniProt Q14671 828-1176, N971C;H972P;Q975V)
How it was run: as §1

PUM1 PUF domain R2-SWG = PUM1 PUF domain R2-SWG (Homo sapiens, UniProt Q14671 828-1176, N899S;Y900W;Q903G)
How it was run: as §1

PUM1 PUF domain R3-SRR = PUM1 PUF domain R3-SRR (Homo sapiens, UniProt Q14671 828-1176, C935S;Q939R)
How it was run: as §1

PUM1 PUF domain R3-RSF = PUM1 PUF domain R3-RSF (Homo sapiens, UniProt Q14671 828-1176, C935R;R936S;Q939F)
How it was run: as §1

PUM1 PUF domain R3-IFA = PUM1 PUF domain R3-IFA (Homo sapiens, UniProt Q14671 828-1176, C935I;R936F;Q939A)
How it was run: as §1

PUM1 PUF domain R8-IHR = PUM1 PUF domain R8-IHR (Homo sapiens, UniProt Q14671 828-1176, N1122I;Y1123H;Q1126R)
How it was run: as §1

PUM1 PUF domain R5-NQR = PUM1 PUF domain R5-NQR (Homo sapiens, UniProt Q14671 828-1176, C1007N;R1008Q;Q1011R)
How it was run: as §1

PUM1 PUF domain R5-FNL = PUM1 PUF domain R5-FNL (Homo sapiens, UniProt Q14671 828-1176, C1007F;R1008N;Q1011L)
How it was run: as §1

PUM1 PUF domain R5-RFV = PUM1 PUF domain R5-RFV (Homo sapiens, UniProt Q14671 828-1176, C1007R;R1008F;Q1011V)
How it was run: as §1

PUM1 PUF domain R4-DHT = PUM1 PUF domain R4-DHT (Homo sapiens, UniProt Q14671 828-1176, N971D;Q975T)
How it was run: as §1

PUM1 PUF domain R3-TYF = PUM1 PUF domain R3-TYF (Homo sapiens, UniProt Q14671 828-1176, C935T;R936Y;Q939F)
How it was run: as §1

PUM1 PUF domain R5-EYR = PUM1 PUF domain R5-EYR (Homo sapiens, UniProt Q14671 828-1176, C1007E;R1008Y;Q1011R)
How it was run: as §1

PUM1 PUF domain R3-MWH = PUM1 PUF domain R3-MWH (Homo sapiens, UniProt Q14671 828-1176, C935M;R936W;Q939H)
How it was run: as §1

PUM1 PUF domain R5-ISR = PUM1 PUF domain R5-ISR (Homo sapiens, UniProt Q14671 828-1176, C1007I;R1008S;Q1011R)
How it was run: as §1

PUM1 PUF domain R6-FHS = target: T1, PUM1 PUF domain R6-FHS (Homo sapiens, UniProt Q14671 828-1176, N1043F;Y1044H;Q1047S)
T1 sequence: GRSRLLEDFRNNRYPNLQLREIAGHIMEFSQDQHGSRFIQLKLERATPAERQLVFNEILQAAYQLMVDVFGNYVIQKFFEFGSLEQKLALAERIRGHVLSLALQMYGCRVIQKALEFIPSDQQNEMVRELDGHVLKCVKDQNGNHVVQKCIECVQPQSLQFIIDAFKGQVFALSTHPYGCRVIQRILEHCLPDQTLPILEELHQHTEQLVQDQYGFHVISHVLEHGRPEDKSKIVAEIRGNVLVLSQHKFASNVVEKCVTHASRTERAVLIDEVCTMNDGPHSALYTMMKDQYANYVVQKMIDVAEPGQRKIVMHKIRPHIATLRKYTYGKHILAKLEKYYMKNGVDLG
How it was run: as §1

PUM1 PUF domain R5-QQC = PUM1 PUF domain R5-QQC (Homo sapiens, UniProt Q14671 828-1176, C1007Q;R1008Q;Q1011C)
How it was run: as §1

PUM1 PUF domain R5-QHE = PUM1 PUF domain R5-QHE (Homo sapiens, UniProt Q14671 828-1176, C1007Q;R1008H;Q1011E)
How it was run: as §1

PUM1 PUF domain R7-KSV = PUM1 PUF domain R7-KSV (Homo sapiens, UniProt Q14671 828-1176, S1079K;N1080S;E1083V)
How it was run: as §1

**Q.** How did the binding signal (PUM1 PUF domain R1-RLS) turn out when “GGCUAGAACUAGUGGAUCCCCCGGCGCCCGGCGGCUCGAGCCCGGGUAAGUGUAAAUCGUCUGCAUGCCGCCGGGCGCCAUGCCUGCAGGUCGACUCUAGAAAACAUG” was run?
**A.** 1.22 log2 enrichment (interaction score)

**Q.** With “GGCUAGAACUAGUGGAUCCCCCGGCGCCCGGCGGCUCGAGCCCGGGUAAGUGUAUAUAGUCUGCAUGCCGCCGGGCGCCAUGCCUGCAGGUCGACUCUAGAAAACAUG” as the sequence, how does the binding signal (PUM1 PUF domain R4-NNA) read?
**A.** 4.34 log2 enrichment (interaction score)

**Q.** What about the binding signal (PUM1 PUF domain R4-CPV) of the same sequence?
**A.** 2.93 log2 enrichment (interaction score)

**Q.** Which binding signal (PUM1 PUF domain R2-SWG) does the source give for “GGCUAGAACUAGUGGAUCCCCCGGCGCCCGGCGGCUCGAGCCCGGGUAAGUGUAAAAAGUCUGCAUGCCGCCGGGCGCCAUGCCUGCAGGUCGACUCUAGAAAACAUG” here?
**A.** 3.09 log2 enrichment (interaction score)

**Q.** Which results are given for “GGCUAGAACUAGUGGAUCCCCCGGCGCCCGGCGGCUCGAGCCCGGGUAAGUGUAAUUAGUCUGCAUGCCGCCGGGCGCCAUGCCUGCAGGUCGACUCUAGAAAACAUG”?
**A.** binding signal (PUM1 PUF domain R3-SRR): 3.98 log2 enrichment (interaction score); binding signal (PUM1 PUF domain R3-RSF): 3.86 log2 enrichment (interaction score); binding signal (PUM1 PUF domain R3-IFA): 3.87 log2 enrichment (interaction score)

**Q.** With “GGCUAGAACUAGUGGAUCCCCCGGCGCCCGGCGGCUCGAGCCCGGGUAAGUGUAAAGAGUCUGCAUGCCGCCGGGCGCCAUGCCUGCAGGUCGACUCUAGAAAACAUG” as the sequence, how does the binding signal (PUM1 PUF domain R2-SWG) read?
**A.** 1.53 log2 enrichment (interaction score)

**Q.** For “GGCUAGAACUAGUGGAUCCCCCGGCGCCCGGCGGCUCGAGCCCGGGUAAGCGUAAAUAGUCUGCAUGCCGCCGGGCGCCAUGCCUGCAGGUCGACUCUAGAAAACAUG”, which binding signal (PUM1 PUF domain R8-IHR) is on record?
**A.** 4.48 log2 enrichment (interaction score)

**Q.** How did the binding signal (PUM1 PUF domain R3-SRR) turn out when “GGCUAGAACUAGUGGAUCCCCCGGCGCCCGGCGGCUCGAGCCCGGGUAAGUGUAAGUAGUCUGCAUGCCGCCGGGCGCCAUGCCUGCAGGUCGACUCUAGAAAACAUG” was run?
**A.** 2.24 log2 enrichment (interaction score)

**Q.** “GGCUAGAACUAGUGGAUCCCCCGGCGCCCGGCGGCUCGAGCCCGGGUAAGUGUUAAUAGUCUGCAUGCCGCCGGGCGCCAUGCCUGCAGGUCGACUCUAGAAAACAUG” was tested. Which binding signal (PUM1 PUF domain R5-NQR) did it give?
**A.** 4.88 log2 enrichment (interaction score)

**Q.** What about the binding signal (PUM1 PUF domain R5-FNL) of the same sequence?
**A.** 3.47 log2 enrichment (interaction score)

**Q.** And the binding signal (PUM1 PUF domain R5-RFV)?
**A.** 4.04 log2 enrichment (interaction score)

**Q.** How did the binding signal (PUM1 PUF domain R4-CPV) turn out when “GGCUAGAACUAGUGGAUCCCCCGGCGCCCGGCGGCUCGAGCCCGGGUAAGUGUACAUAGUCUGCAUGCCGCCGGGCGCCAUGCCUGCAGGUCGACUCUAGAAAACAUG” was run?
**A.** 1.61 log2 enrichment (interaction score)

**Q.** What about the binding signal (PUM1 PUF domain R4-DHT) of the same sequence?
**A.** 2.73 log2 enrichment (interaction score)

**Q.** “GGCUAGAACUAGUGGAUCCCCCGGCGCCCGGCGGCUCGAGCCCGGGUAAGUGUAAAUAGUCUGCAUGCCGCCGGGCGCCAUGCCUGCAGGUCGACUCUAGAAAACAUG” was tested. Which binding signal (PUM1 PUF domain R3-TYF) did it give?
**A.** 6.49 log2 enrichment (interaction score)

**Q.** And the binding signal (PUM1 PUF domain R5-RFV)?
**A.** 2.29 log2 enrichment (interaction score)

**Q.** What about the binding signal (PUM1 PUF domain R4-NNA) of the same sequence?
**A.** 2.12 log2 enrichment (interaction score)

**Q.** What about the binding signal (PUM1 PUF domain R5-EYR) of the same sequence?
**A.** 5.2 log2 enrichment (interaction score)

**Q.** And the binding signal (PUM1 PUF domain R3-MWH)?
**A.** 2.6 log2 enrichment (interaction score)

**Q.** And the binding signal (PUM1 PUF domain R3-SRR)?
**A.** 0.87 log2 enrichment (interaction score)

**Q.** And the binding signal (PUM1 PUF domain R4-CPV)?
**A.** 1.1 log2 enrichment (interaction score)

**Q.** What about the binding signal (PUM1 PUF domain R5-ISR) of the same sequence?
**A.** 1.4 log2 enrichment (interaction score)

**Q.** What about the binding signal (PUM1 PUF domain R6-FHS) of the same sequence?
**A.** 4.18 log2 enrichment (interaction score)

**Q.** And the binding signal (PUM1 PUF domain R8-IHR)?
**A.** 3.28 log2 enrichment (interaction score)

**Q.** “GGCUAGAACUAGUGGAUCCCCCGGCGCCCGGCGGCUCGAGCCCGGGUAAGUGUAACUAGUCUGCAUGCCGCCGGGCGCCAUGCCUGCAGGUCGACUCUAGAAAACAUG” was tested. Which binding signal (PUM1 PUF domain R3-SRR) did it give?
**A.** 3.34 log2 enrichment (interaction score)

**Q.** With “GGCUAGAACUAGUGGAUCCCCCGGCGCCCGGCGGCUCGAGCCCGGGUAAGUGUGAAUAGUCUGCAUGCCGCCGGGCGCCAUGCCUGCAGGUCGACUCUAGAAAACAUG” as the sequence, how does the binding signal (PUM1 PUF domain R5-RFV) read?
**A.** 1.88 log2 enrichment (interaction score)

**Q.** And the binding signal (PUM1 PUF domain R5-QQC)?
**A.** 4.46 log2 enrichment (interaction score)

**Q.** What about the binding signal (PUM1 PUF domain R5-QHE) of the same sequence?
**A.** 3.04 log2 enrichment (interaction score)

**Q.** With “GGCUAGAACUAGUGGAUCCCCCGGCGCCCGGCGGCUCGAGCCCGGGUAAGUGUAAAUUGUCUGCAUGCCGCCGGGCGCCAUGCCUGCAGGUCGACUCUAGAAAACAUG” as the sequence, how does the binding signal (PUM1 PUF domain R1-RLS) read?
**A.** 2.64 log2 enrichment (interaction score)

**Q.** With “GGCUAGAACUAGUGGAUCCCCCGGCGCCCGGCGGCUCGAGCCCGGGUAAGUUUAAAUAGUCUGCAUGCCGCCGGGCGCCAUGCCUGCAGGUCGACUCUAGAAAACAUG” as the sequence, how does the binding signal (PUM1 PUF domain R7-KSV) read?
**A.** 3.22 log2 enrichment (interaction score)

**Q.** Which binding signal (PUM1 PUF domain R7-KSV) does the source give for “GGCUAGAACUAGUGGAUCCCCCGGCGCCCGGCGGCUCGAGCCCGGGUAAGUCUAAAUAGUCUGCAUGCCGCCGGGCGCCAUGCCUGCAGGUCGACUCUAGAAAACAUG” here?
**A.** 3.22 log2 enrichment (interaction score)

**Q.** Which binding signal (PUM1 PUF domain R5-NQR) does the source give for “GGCUAGAACUAGUGGAUCCCCCGGCGCCCGGCGGCUCGAGCCCGGGUAAGUGUCAAUAGUCUGCAUGCCGCCGGGCGCCAUGCCUGCAGGUCGACUCUAGAAAACAUG” here?
**A.** 4.31 log2 enrichment (interaction score)

**Q.** And the binding signal (PUM1 PUF domain R5-RFV)?
**A.** 5.48 log2 enrichment (interaction score)

**Q.** What about the binding signal (PUM1 PUF domain R5-ISR) of the same sequence?
**A.** 3.12 log2 enrichment (interaction score)
